Unmarked numbers belong to inactive results. Records with an inconclusive call do not appear. Active and inactive are the calls of the source. Unless noted, calls follow the shape of the dose curve; as a rule, active = well fitted curve in the direction sought with a large enough effect; inconclusive = small, poorly fitted or top-dose-only effect, or another doubt; inactive = no such curve, though single readings can be large; an effect the other way counts as inactive or inconclusive. Some results are limits rather than exact numbers.

7 molecules from PubChem BioAssay (NCATS) can be followed below.

Experiment [1] addresses Rap guanine nucleotide exchange factor 3 (Homo sapiens) (UniProt O95398). Kind of experiment: Confirmatory qHTS for antagonist of cAMP-regulated guanine nucleotide exchange factor 3 (EPAC1) (AID 1645880). Also: nearly all actives have a fitted effect of over 55% in size. Also: potency is read from the fitted curve at half-maximal effect.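 As to activity, negative = inhibition: plate controls were DMSO only for no effect and full effect of the ATA control for full effect.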 As to conditions: EPAC1 Rap1B-BODIPY-GDP exchange, fluorescence; activity, negative = inhibition: at 115 µM (top of the series). An outline of the steps:
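Nucleotide exchange uses 100 nM EPAC1, 250 nM RAP1B-BODIPY-GDP and 50 uM GDP, with compounds in a concentration-titration series. After 5 min at room temperature, fluorescence (480 nm ex/540 nm em) is read every 5 min for 30 min. Data are normalized to control ATA and DMSO.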

Experiment [2] shares this target. Kind of experiment: Confirmatory qHTS for agonist of cAMP-regulated guanine nucleotide exchange factor 3 (EPAC1) (AID 1645881).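 Also: EPAC1 catalysed release of BODIPY-GDP from Rap1B seen as fluorescence loss; 100% = effect of cAMP agonist control; nearly all actives have a fitted effect of over 75% in size.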 For orientation: qHTS replaces the single test concentration by a dilution series.
Experiment [3] deals with Rap guanine nucleotide exchange factor 4 (Homo sapiens) (UniProt Q8WZA2). Kind of experiment: Confirmatory qHTS for agonist of cAMP-regulated guanine nucleotide exchange factor 4 (EPAC2) (AID 1645884).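 Also: nucleotide exchange releases bodipy-GDP from Rap1 and this lowers its fluorescence; % is scaled to controls: 0 for no effect and ±100 for the full control effect; nearly all actives have a fitted effect of over 65% in size.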
Rap guanine nucleotide exchange factor 4 (Homo sapiens), sequence (Q8WZA2 whole entry, looked up): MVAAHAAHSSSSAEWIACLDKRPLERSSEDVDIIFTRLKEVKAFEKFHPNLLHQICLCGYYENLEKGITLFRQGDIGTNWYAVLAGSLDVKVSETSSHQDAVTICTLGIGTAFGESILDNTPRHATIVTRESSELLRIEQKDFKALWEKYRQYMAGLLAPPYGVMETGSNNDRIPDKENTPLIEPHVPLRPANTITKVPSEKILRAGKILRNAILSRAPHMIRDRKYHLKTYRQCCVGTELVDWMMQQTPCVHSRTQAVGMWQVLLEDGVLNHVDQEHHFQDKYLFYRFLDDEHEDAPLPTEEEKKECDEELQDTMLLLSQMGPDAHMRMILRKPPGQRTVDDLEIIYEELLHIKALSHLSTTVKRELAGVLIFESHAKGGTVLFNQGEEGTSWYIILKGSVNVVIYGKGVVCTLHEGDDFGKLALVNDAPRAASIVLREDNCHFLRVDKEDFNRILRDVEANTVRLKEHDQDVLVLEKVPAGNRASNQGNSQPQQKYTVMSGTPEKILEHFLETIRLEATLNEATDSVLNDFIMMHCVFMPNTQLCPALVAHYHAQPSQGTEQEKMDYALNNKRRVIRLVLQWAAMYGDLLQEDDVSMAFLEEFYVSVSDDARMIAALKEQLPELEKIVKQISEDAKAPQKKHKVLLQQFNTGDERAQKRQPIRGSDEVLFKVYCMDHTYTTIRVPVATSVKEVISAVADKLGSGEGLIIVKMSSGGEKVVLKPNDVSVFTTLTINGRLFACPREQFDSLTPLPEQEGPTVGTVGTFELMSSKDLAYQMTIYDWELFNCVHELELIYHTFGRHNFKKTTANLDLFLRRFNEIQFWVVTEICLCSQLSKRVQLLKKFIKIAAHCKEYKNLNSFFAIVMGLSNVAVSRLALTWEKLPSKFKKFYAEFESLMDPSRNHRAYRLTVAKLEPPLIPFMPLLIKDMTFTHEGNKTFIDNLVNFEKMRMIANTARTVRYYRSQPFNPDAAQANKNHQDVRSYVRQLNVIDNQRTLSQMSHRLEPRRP
Experiment [4] shares this target. Kind of experiment: Confirmatory qHTS for antagonist of cAMP-regulated guanine nucleotide exchange factor 4 (EPAC2) (AID 1645885). Also: nearly all actives have a fitted effect of over 25% in size. Also: potency is read from the fitted curve at half-maximal effect.
For experiment [5], the target named is Rap guanine nucleotide exchange factor 3 (Homo sapiens) (UniProt O95398). Kind of experiment: Counterscreen qHTS for antagonist of cAMP-regulated guanine nucleotide exchange factor 3 (EPAC1) (AID 1645888).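 Also: fluorescence loss as bound BODIPY-GDP is released from Rap1B; % of control where 0% means no effect.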 The method, boiled down: (§1)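 Rap1B–BODIPY-GDP (250 nM) with 50 uM GDP; compounds pin-transferred to 9.74 nM–152 uM final (activator) or from 7.32 nM upwards (inhibitor). Fluorescence Ex/Em 480/540 nm read at 5 and 30 min, then after adding cAMP or buffer, at room temperature.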
Rap guanine nucleotide exchange factor 3 (Homo sapiens), sequence (O95398 whole entry, looked up): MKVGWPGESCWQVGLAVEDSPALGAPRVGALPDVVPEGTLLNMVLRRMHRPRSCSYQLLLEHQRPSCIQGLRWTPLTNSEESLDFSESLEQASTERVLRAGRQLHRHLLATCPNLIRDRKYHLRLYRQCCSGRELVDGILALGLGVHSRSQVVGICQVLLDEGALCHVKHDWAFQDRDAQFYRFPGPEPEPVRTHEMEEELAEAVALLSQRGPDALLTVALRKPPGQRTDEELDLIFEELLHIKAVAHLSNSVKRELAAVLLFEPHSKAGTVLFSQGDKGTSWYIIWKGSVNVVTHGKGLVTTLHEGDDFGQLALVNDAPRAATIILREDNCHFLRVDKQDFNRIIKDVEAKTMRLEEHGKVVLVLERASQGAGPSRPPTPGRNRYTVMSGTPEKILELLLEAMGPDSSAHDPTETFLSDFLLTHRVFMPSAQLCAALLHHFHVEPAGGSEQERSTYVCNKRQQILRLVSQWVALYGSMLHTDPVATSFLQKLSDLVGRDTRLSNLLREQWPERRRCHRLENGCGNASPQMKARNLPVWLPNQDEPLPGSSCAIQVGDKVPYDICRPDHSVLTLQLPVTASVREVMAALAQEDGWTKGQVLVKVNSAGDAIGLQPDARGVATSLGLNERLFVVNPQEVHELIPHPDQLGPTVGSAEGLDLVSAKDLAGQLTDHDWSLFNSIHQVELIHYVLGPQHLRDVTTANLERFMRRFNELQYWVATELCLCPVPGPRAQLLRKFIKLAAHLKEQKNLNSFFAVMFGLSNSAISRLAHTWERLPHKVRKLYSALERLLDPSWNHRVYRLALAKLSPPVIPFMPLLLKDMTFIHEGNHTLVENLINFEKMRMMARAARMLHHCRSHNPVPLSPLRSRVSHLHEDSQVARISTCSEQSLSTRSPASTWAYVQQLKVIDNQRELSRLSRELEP

The target is the same in experiment [6]. Kind of experiment: Counterscreen qHTS for agonist of cAMP-regulated guanine nucleotide exchange factor 3 (EPAC1) (AID 1645889). Also: % of control where 0% means no effect; nearly all actives have a fitted effect of over 40% in size. An outline of the steps:
as §1
A general note: Counterscreens check selectivity or assay interference.

Experiment [7] can be described thus: AP1 Signaling Pathway (AID 357; active = well fitted curve in either direction with a large enough effect, not every such curve was filed as active;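 also: ME-180 reporter cells stimulated with EGF at its EC50 level; % is scaled to controls: 0 for no effect and ±100 for the full control effect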). As to conditions: ME-180 AP-1-bla reporter, EGF-induced, beta-lactamase ratio, 5 h; at 7.69 µM (top of the series) unless noted. An outline of the steps: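 A ratiometric CCF4 readout (405 nm excitation; 460 and 530 nm emission) quantified AP-1-driven beta-lactamase in ME-180 cells after 5 h with compound and EC50 EGF; AC50 values were derived for activators and inhibitors.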

Experiment [8] can be described thus: NFAT Signaling Pathway (AID 444; active = well fitted curve in either direction with a large enough effect, not every such curve was filed as active;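 also: carbachol stimulus at about its EC50 of 1 µM final; % is scaled to controls: 0 for no effect and ±100 for the full control effect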). The following applies: Jurkat NFAT-bla M1, carbachol, beta-lactamase ratio, 5 h; at 7.69 µM (top of the series) unless noted. The method, boiled down: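 Jurkat cells with NFAT-driven β-lactamase reporter and co-expressed M1 receptor, stimulated with carbachol (final 1 uM, ~EC50), compound titration, 5 h at 37 °C. CCF4 loaded 1 h at RT; 460/530 nm ratio gave %activity and AC50.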

A short description of experiment [9]: Stat Signaling Pathway (AID 446; active = well fitted curve in either direction with a large enough effect, not every such curve was filed as active;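 also: ME-180 cervical cancer cells given 40 pM IL-6 alongside compound; SIE-controlled beta-lactamase reporter measured as 460/530 nm FRET emission ratio; % is scaled to controls: 0 for no effect and ±100 for the full control effect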). The method, boiled down: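 Reporter line: ME-180 cervical carcinoma, SIE-beta-lactamase. Treatment: compound with 40 pM IL-6, 5 hrs, 37 C, in low-serum OPTI-MEM with 10 mM HEPES pH 7.3. Detection: 460/530 nm fluorescence.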
Experiment [10] addresses Glucocorticoid receptor (Homo sapiens) (UniProt P04150). Kind of experiment: GR-GFP Redistribution (AID 450;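 active = compounds whose dose series gives a full or clear partial fitted curve of increased nuclear translocation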; also: potency is read from the fitted curve at half-maximal effect). As to conditions: U2OS GR-GFP nuclear translocation, laser cytometry, 2 h.
Experiment [11] shares this target. Kind of experiment: GR-EFC Redistribution (AID 451; calls by dose curve; also: potency is read from the fitted curve at half-maximal effect). The following applies: CHO-K1 GR-EFC translocation, beta-gal luminescence, 2 h. An outline of the steps: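 CHO-K1 cells expressing nuclear EA and GR-ED fragments of b-gal; compounds titrated up to 46 uM final, 2 h at 37 C. GR nuclear translocation read as complemented b-gal luminescence after 1 h RT detection.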

The target of experiment [12] is Mitogen-activated protein kinase 10 (Mus musculus) (UniProt Q61831). The experiment in a line: JNK3 AlphaScreen Assay (AID 530; active = well fitted curve in either direction with a large enough effect, not every such curve was filed as active;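 also: kinase came from lysate of stimulated human HepG2 cells; signal reports phosphorylation of biotinylated GST-cJun 1-79 at Ser73 with 10 µM ATP; % is scaled to controls: 0 for no effect and ±100 for the full control effect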). An outline of the steps:
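Pre-activated (IL-1β/TNFα) JNK3 in HepG2 lysates phosphorylates biotin-GST-cJun(1-79), 10 uM ATP; anti-phospho-cJun(Ser73) AlphaScreen read at room temperature, pH 7.6 Tris buffer. Compounds pre-incubated 15 min as titrations.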

Experiment [13] concerns the target 3',5'-cyclic-AMP phosphodiesterase 4B (Homo sapiens) (UniProt Q07343). Kind of experiment: qHTS Assay for Inhibitors of PDE-IV (AID 607; active = well fitted activation curve with a large enough effect in the main read-out, with a control signal flat, not every such curve was filed as active; also: % of control where 0% means no effect). An outline of the steps:
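Cell-based read-out of cAMP via a modified cyclic nucleotide-gated channel and membrane potential dye (535/590 nm) in HEK293 cells expressing PDE4 endogenously. Compounds tested up to 22.9 uM final; 100 uM RO 20-1724 reference.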

In experiment [14] the target is Tumor susceptibility gene 101 protein (Homo sapiens) (UniProt Q99816). The experiment in a line: qHTS Assay for Iinhibitors of HIV-1 Budding by Blocking the Interaction of PTAP/TSG101: Hit Validation (AID 651600). Also: potency is read from the fitted curve at half-maximal effect; nearly all actives have a fitted effect of over 70% in size. An outline of the steps:
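FITC-PTAP peptide (50 nM final) binding to Tsg101 binding domain (10 uM final) was measured by polarization after 20 min at r.t. with compounds, in 10 mM HEPES pH 7.5 buffer with 0.15 M NaCl and 0.01% Tween 20.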

Glucocorticoid receptor (Homo sapiens), sequence (P04150 whole entry, looked up, the tested form may be a part): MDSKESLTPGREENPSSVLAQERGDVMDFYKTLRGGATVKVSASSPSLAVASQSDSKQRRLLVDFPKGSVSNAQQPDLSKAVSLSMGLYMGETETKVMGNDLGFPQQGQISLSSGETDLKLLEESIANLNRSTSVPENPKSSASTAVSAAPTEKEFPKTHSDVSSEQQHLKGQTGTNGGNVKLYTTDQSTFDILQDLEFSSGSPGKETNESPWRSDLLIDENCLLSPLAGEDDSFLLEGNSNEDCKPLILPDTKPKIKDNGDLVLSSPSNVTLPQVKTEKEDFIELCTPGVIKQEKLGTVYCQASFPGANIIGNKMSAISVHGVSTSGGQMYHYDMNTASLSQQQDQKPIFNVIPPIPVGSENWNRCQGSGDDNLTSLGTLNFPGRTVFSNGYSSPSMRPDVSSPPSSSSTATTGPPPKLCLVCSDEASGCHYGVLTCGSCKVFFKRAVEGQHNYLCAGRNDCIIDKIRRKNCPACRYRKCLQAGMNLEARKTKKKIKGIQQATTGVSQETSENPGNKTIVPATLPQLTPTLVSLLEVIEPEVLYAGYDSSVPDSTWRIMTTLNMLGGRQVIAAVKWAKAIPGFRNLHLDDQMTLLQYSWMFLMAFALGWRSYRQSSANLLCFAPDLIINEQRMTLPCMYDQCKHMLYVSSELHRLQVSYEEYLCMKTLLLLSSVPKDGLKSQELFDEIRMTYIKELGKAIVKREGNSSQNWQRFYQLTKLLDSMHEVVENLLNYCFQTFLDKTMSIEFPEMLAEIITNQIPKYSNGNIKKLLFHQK
Tumor susceptibility gene 101 protein (Homo sapiens), sequence (Q99816 whole entry, looked up, the tested form may be a part): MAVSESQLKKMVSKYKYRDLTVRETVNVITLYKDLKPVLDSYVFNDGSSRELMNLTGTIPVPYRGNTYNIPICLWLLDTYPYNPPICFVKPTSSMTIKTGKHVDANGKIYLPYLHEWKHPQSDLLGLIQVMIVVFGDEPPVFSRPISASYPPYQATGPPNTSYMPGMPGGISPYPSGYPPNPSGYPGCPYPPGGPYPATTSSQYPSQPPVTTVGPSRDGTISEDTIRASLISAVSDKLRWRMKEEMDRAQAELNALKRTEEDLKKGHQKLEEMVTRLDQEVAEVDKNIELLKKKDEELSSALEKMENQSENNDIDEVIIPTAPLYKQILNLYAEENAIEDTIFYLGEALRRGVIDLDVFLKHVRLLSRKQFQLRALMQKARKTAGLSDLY
3',5'-cyclic-AMP phosphodiesterase 4B (Homo sapiens), sequence (Q07343 whole entry, looked up): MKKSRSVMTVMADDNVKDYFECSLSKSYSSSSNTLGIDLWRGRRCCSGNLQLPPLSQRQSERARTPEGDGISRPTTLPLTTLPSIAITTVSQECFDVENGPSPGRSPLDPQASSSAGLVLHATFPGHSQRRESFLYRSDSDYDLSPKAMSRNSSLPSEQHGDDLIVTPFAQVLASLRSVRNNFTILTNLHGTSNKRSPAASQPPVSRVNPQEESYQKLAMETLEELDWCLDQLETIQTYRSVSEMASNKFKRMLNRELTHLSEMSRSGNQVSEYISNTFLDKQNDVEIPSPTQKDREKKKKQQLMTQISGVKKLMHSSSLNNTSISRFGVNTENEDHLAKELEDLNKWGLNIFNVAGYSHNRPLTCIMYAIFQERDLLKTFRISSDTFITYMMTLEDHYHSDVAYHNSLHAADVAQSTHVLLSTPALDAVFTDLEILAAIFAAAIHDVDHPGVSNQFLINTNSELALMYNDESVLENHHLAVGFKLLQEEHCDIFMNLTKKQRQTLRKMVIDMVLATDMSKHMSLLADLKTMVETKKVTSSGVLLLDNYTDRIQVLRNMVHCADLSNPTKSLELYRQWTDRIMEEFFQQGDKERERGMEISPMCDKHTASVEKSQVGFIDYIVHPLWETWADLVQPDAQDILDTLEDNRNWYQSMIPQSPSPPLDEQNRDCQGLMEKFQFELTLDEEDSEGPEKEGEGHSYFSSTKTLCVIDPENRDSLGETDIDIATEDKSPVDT

As to `O=C(COc1ccccc1[N+](=O)[O-])Nc1cccc(C(=O)Nc2ccccc2C(=O)O)c1`, the Potency in experiment [1] is 23.9 µM (active). Further, the Potency result in experiment [2], in experiment [3], in [4], in experiment [5] and in experiment [6] was “inactive” in each case.
For `NS(=O)(=O)c1ccc(N=Nc2c[nH]c(=O)c(O)c2)cc1`, the activity change, negative = inhibition is 8.24% in experiment [7], -22.1% in experiment [8] and -17.1% [at 11.4 µM] in [12]. In addition, the call in [9] was inactive. Moreover, the Potency is greater than 46 µM in experiment [10]; greater than 9.22 µM in experiment [11]; 18.3 µM (active) in experiment [14]; 42.6 µM (active) in [1]; 84.9 µM (active) in experiment [4]. Also, the Potency entry in experiment [13], in experiment [2], in [3], in experiment [5] and in experiment [6] was “inactive” in each case.
Consider `O=C(O)CC1Sc2nc3ccccc3n2C1=O` (configuration not stated), for which the activity change, negative = inhibition in experiment [7] was 12.1% [at 17.2 µM]; in experiment [5] it was -7.87% [at 30.8 µM]. Moreover, the result in [9] was inactive. Further, in [10], the Potency is greater than 20.6 µM. Besides, the Potency entry in experiment [1], in experiment [2] and in experiment [4] was “inactive” throughout. Moreover, the activation in experiment [3] is 10.5% [at 17.1 µM, percent relative to cAMP agonist control]; in experiment [6], 12.5% [at 30.8 µM].
With `COc1ccc(NC(=O)N2CCN3CCCCC3C2)cc1OC` (configuration not stated), the Potency entry in experiment [1], in experiment [2], in [3], in [4], in experiment [5] and in [6] was “inactive” throughout.
For `Cc1ccc(SCc2nnc(N)s2)cc1`, the activity change, negative = inhibition is 14.2% [at 17.2 µM] in experiment [7], -2.66% [at 17.2 µM] in [8] and 3.94% [at 30.8 µM] in [5]. Also, the result in experiment [9] was inactive. In experiment [10], the Potency is greater than 20.6 µM. Also, the Potency entry in experiment [1], in [2] and in [4] was “inactive” in each case. In addition, the activation is 8.48% [at 17.1 µM, percent relative to cAMP agonist control] in [3] and 7.74% [at 30.8 µM] in experiment [6].
For `COc1ccc2nc3oc(C(=O)Nc4cccc(C(F)(F)F)c4)cc3cc2c1`, the Potency entry in experiment [1], in experiment [2], in experiment [3], in [4], in experiment [5] and in experiment [6] was “inactive” throughout.
As for `N#C/C(=C/c1ccc(O)c(O)c1)C(=O)NCc1ccc(Cl)cc1`, the Potency in experiment [1] was 12.6 µM (active). Also, the Potency result in experiment [2] and in [4] was “inactive” each time. The activation in experiment [3] is 6.16% [at 17.1 µM, percent relative to cAMP agonist control]; in [6], 19.6% [at 30.8 µM]. Moreover, in experiment [5], the activity change, negative = inhibition was -1.17% [at 30.8 µM].
